RE007 growth inh = qHTS Assay for Inhibitors of the HIV-1 protein Vpr. actives 0.21% (n = 360,000). Potency, µM (highest dose often 92.2 µM), inactives show at the top dose activity change, negative = less growth, most hits filed as inhibitors. AID 651644, 2012. S. pombe RE007 Vpr strain, BacTiter-Glo ATP luminescence, 24 h; active = well fitted falling curve with a large enough effect; inconclusive = small, poorly fitted or top-dose-only effect; inactive = no such curve, though single readings can be large or run the other way; note: % is set by controls: 0 for no effect and ±100 for the full control effect; nearly all actives have a fitted effect of over 50% in size
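Fission yeast RE007 carrying one integrated HIV-1 vpr copy, seeded at OD 0.01 in PMG+AL medium with 23 nL pinned compound. Grown 24 h at 30 degrees; viability read by BacTiter-Glo luminescence after 5 min.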
Pf growth 48h = Primary qHTS for delayed death inhibitors of the malarial parasite plastid, 48 hour incubation; P. falciparum luciferase growth in erythrocytes, 48 h; actives 5.9% (n = 310,000); AID 504832, 2011; Potency, µM (series often up to 28.7 µM), for the others: top-dose activity change, negative = inhibition, most hits filed as inhibitors; active = well fitted inhibition curve with a large enough effect; inconclusive = small, poorly fitted or top-dose-only effect, or another doubt; inactive = no such curve, though single readings can be large or run the other way; note: % is set by controls: 0 for no effect and ±100 for the full control effect
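Compounds are pin-transferred into medium, infected erythrocytes (2% hematocrit, 0.1% parasitemia final) are added, and plates sit one parasite generation at 37 C in 5% CO2. Detection reagent is then added and luminescence measured.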
NS1 function inh = qHTS Assay for Inhibitors of Influenza NS1 Protein Function. Potency, µM (highest dose often 46.1 µM), inactives show at the top dose activity, positive = more growth. actives 0.4% (n = 270,000); note: actives are rising curves; nearly all actives have a fitted effect of over 50% in size
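Growth recovery, yeast-based: influenza A NS1 expressed in S. cerevisiae causes slow growth, and suppressors are detected by OD600. The parent strain without NS1 is used as positive control.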
Pf growth 96h = Primary qHTS for delayed death inhibitors of the malarial parasite plastid, 96 hour incubation | P. falciparum luciferase reporter growth, 96 h | Potency, µM (series often up to 28.7 µM), inactives show at the highest dose activity change, negative = inhibition, most hits filed as inhibitors | actives 6.9% (n = 320,000) | AID 504834, 2011; active = well fitted inhibition curve with a large enough effect; inconclusive = small, poorly fitted or top-dose-only effect, or another doubt; inactive = no such curve, though single readings can be large or run the other way; note: % is set by controls: 0 for no effect and ±100 for the full control effect
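Cell-based qHTS: luciferase-tagged P. falciparum in erythrocytes (2% hematocrit, 0.05% parasitemia final) incubated with compounds for 96 hours, 37 C, 5% CO2; luciferase detection reagent then added and luminescence measured.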
SARS PLP yeast = qHTS of Yeast-based Assay for SARS-CoV PLP; S. cerevisiae expressing SARS-CoV PLpro, growth rescue; Potency, µM (doses to about 32.9 µM), without a hit: at the highest dose activity, positive = growth rescue, most hits filed as activators; actives 0.19% (n = 330,000); AID 485353, 2010; note: 0% is about no effect; nearly all actives have a fitted effect of over 55% in size
Numbers without * were called inactive; ? = inconclusive; · = not tested or not shown; [ ] = another dose, or the depositor's remark. Hits are enriched below; roughly 9.5% of the tested compounds scored in any of these assays. Unless noted, calls come from the whole dose curve. Potency is the fitted concentration of half-maximal effect.

SMILES | RE007 growth inh | Pf growth 48h | NS1 function inh | Pf growth 96h | SARS PLP yeast
Cc1cc(C)c2oc(=O)cc(CN3CCCCC3)c2c1 | 2% | ? | 7% | ? | -2%
O=c1cc(N2CCCCC2)c(-c2ccccc2)nn1Cc1c(Cl)cccc1Cl | 11% | ? | 18% | 10µM* | 0%
CCOc1ccccc1N(CC(=O)Nc1cccc2ccccc12)S(C)(=O)=O | 13% | -23% | 20% | 2% | -3%
Nc1cc(=O)nc(SCC(=O)Nc2ccccc2)n1-c1ccccc1 | -3% | 1% | 6% | 1.9µM* | 0%
CC(C)CN1CCC1(C)C(=O)Nc1cc(-c2ccccc2)nn1C (stereo not drawn) | -24%[18.4 µM] | · | · | · | ·
Cc1ccc(NC(=O)N2CCCC2C(=O)NCc2ccccc2Cl)cc1 (stereo not drawn) | -16% | -10% | 3% | 2.6µM* | 0%
c1ccc(-c2nc3ccccn3c2NCc2ccc3c(c2)OCO3)cc1 | -28% | ? | -168% | 92% | 1%
Cc1c(C(=O)N2CCC3(CC2)OCCO3)sc2ncnc(N3CCN(c4ccccn4)CC3)c12 | -11% | ? | -1% | 12µM* | -2%
C/C(=N\NC(=O)CNC(=O)c1cccc(F)c1)c1ccc2ccccc2c1 | 0% | 28% | -2% | 34% | 0%
CCN(CCCNC(=O)CCc1nc(-c2ccc(OC)cc2)no1)c1cccc(C)c1 | -3% | · | -62% | 13µM* | -2%
CS(=O)(=O)N1CCC(C(=O)NCc2ccc(Cl)cc2)CC1 | -11% | 2.3µM* | -3% | 39% | 2%
CC(=O)Nc1nc2n(n1)C(c1ccccc1)C=C(c1ccccc1)N2 (stereo not drawn) | 5% | -5% | 16% | 5.2µM* | 2%
CCOC(=O)c1c(S(=O)(=O)NCC(C)c2ccccc2)c(C)n(C)c1C (stereo not drawn) | -1% | ? | 3% | ? | -2%
CCOC(=O)C1(c2ccccc2)CCN(CCC(C#N)(c2ccccc2)c2ccccc2)CC1 | 1%[18.4 µM] | 1.9µM* | · | 1.9µM* | ·
CC1=C(C(=O)OCc2ccccc2)C(c2ccccc2-c2ccccc2)NC(=O)N1CCCCCC(=O)O (stereo not drawn) | -1% | ? | -14% | 12µM* | -14%
COc1ccc(-c2cc(C(F)(F)F)nc(S(=O)(=O)CCCC(=O)Nc3cc(C)on3)n2)cc1OC | 1% | ? | · | ? | 1%
Cc1ccc(NC(=O)CNCCCN2CCOCC2)cc1S(=O)(=O)N1CCCCC1 | -3% | ? | 7% | ? | 1%
CCOC(=O)COc1cc(Br)c(/C=N/Nc2ccccc2)cc1OC | 193% | 8.3µM* | 0% | 10µM* | -3%
O=C(O)c1ccc(Cl)c(S(=O)(=O)Nc2ccccc2C(=O)Nc2ccc(Cl)cc2)c1 | 9% | 35% | ? | 27% | 5%
CN(CC(=O)Nc1ccc(F)c(F)c1F)c1cnccn1 | · | 13µM* | -5% | ? | 6%
OC(COc1ccc2c(c1)CCC2)Cn1cnc2ccccc21 (stereo not drawn) | -24% | 10µM* | -51% | 29% | -4%
CCc1nc(SCC(=O)Nc2cccc(C(F)(F)F)c2)c2c(=O)n(C)c(=O)n(C)c2n1 | -2% | 9.3µM* | -2% | ? | 0%
COc1ccc(CN(C)C[C@H]2OCCCC[C@@H](C)Oc3ccc(NS(C)(=O)=O)cc3C(=O)N([C@H](C)CO)C[C@@H]2C)cc1 | 2% | · | · | · | ·
CN1CCN(S(=O)(=O)c2ccc(NS(=O)(=O)c3ccccc3)cc2)CC1 | -17% | 8% | -6% | 44% | -2%
CCOC(=O)c1oc2ccccc2c1CN1CCN(C)CC1 | 5% | 16% | 11% | 13µM* | -25%
SMILES | RE007 growth inh | Pf growth 48h | NS1 function inh | Pf growth 96h | SARS PLP yeast
COc1ccccc1C1CC(c2ccc(NS(C)(=O)=O)cc2)=NN1C(=O)c1ccccc1 (stereo not drawn) | 6% | 2.1µM* | · | ? | 0%
Oc1c(CN2CCCCC2)cc(COCc2ccccc2)c2cccnc12 | ? | 1.9µM* | -84% | 2.1µM* | 5%
CN1C(CCl)Nc2cc(Cl)c(S(N)(=O)=O)cc2S1(=O)=O (stereo not drawn) | 14% | -20% | · | 12µM* | ·
CCc1ccc2oc(=O)cc(CN3CCN(CCO)CC3)c2c1 | 2% | -1% | 0% | 0% | -3%
O=C(O)CSc1cc(-c2ccccc2)nc2ccccc12 | · | · | -5% | · | ·
CCn1c(=O)c2c(nc(SCC(=O)Nc3ccccc3)n2C)n(C)c1=O | -2% | -3% | 2% | -16% | 1%
Cc1cc(C)cc(CSc2ccc(S(=O)(=O)N3CCCC3)cn2)c1 | -4% | 9.3µM* | · | 9.3µM* | -11%
CCCCCCC(=O)N1C/C=C\C(c2ccc(OC)cc2)N(Cc2ccc(F)cc2)C(=O)[C@H]1Cc1ccccc1 (stereo partly drawn) | -22% | 9.3µM* | 7% | 7.4µM* | -9%
COc1ccc(CCN2CC(C(=O)OCc3ccccc3Cl)CC2=O)cc1OC (stereo not drawn) | 8% | · | · | · | ·
CCO[C@@H]1OC(C(=O)Nc2ccccc2)=C[C@H](c2csc3ccccc23)[C@H]1CCCO | 9% | 7.4µM* | 5% | ? | 1%
Cc1cccc(/C=N/NC(=O)c2ccc(NC(=O)c3cccc(Cl)c3)cc2)n1 | -11% | ? | 6% | 71% | -2%
O[C@@H]([C@H](O)[C@H](O)CBr)[C@H](O)CBr | -4% | -12% | · | -20% | ·
CC(C)C(=O)N1CCC1(C)C(=O)Nc1ccc(-n2cncn2)cc1 (stereo not drawn) | 15% | · | · | · | ·
O=C(c1cc(C2CC2)nn1-c1ccccc1)N1CCN(c2ccccc2O)CC1 | 1% | · | · | · | -5%
COc1cccc(C(c2nnnn2Cc2ccccc2)N2CCN(C3CCCC3)CC2)c1OC (stereo not drawn) | -6% | -5% | -1% | 2.3µM* | 0%

Compound activity (PubChem BioAssay)
